LmPK inh: inhibitors of Leishmania mexicana pyruvate kinase. Potency, µM (titrated, usually from 57.5 µM), without a hit: at the highest dose activity change, negative = inhibition, hits mostly inhibitors. Q27686. purified LmPK, Kinase-Glo ATP luminescence, 1 h. AID 1721. 290,000 compounds, 0.37% hits; also: potency is read from the fitted curve at half-maximal effect; % is scaled to controls: 0 for no effect and ±100 for the full control effect
Target sequence (Q27686 whole entry, looked up): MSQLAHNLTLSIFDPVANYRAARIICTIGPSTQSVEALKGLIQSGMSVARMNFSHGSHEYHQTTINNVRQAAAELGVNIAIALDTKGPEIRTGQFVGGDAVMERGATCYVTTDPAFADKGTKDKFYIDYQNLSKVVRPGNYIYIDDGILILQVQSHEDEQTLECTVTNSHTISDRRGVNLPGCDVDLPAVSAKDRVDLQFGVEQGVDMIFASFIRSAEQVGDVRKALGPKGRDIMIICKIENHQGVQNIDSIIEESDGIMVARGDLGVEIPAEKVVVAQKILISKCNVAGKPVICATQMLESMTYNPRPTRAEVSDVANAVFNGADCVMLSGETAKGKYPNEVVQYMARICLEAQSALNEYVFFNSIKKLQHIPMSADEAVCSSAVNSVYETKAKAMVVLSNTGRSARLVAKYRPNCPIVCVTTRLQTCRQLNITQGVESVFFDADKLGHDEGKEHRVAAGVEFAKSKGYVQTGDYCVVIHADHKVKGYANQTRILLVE
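Kinase-Glo luminescence read after 1 h RT reaction of 0.1 nM LmPK with 0.5 mM PEP and 0.1 mM ADP. Activity scaled between uninhibited and enzyme-free controls.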
Tb PYK inh: T. brucei pyruvate kinase inhibition; 410,000 compounds, 0.12% hits; AID 624173; TbPYK enzyme, Kinase-Glo Plus ATP luminescence, 45 min; Potency, µM (highest dose often 76.8 µM), inactives show at the highest dose activity, negative = inhibition, actives largely listed as inhibitors; also: potency is read from the fitted curve at half-maximal effect; % is scaled to controls: 0 for no effect and ±100 for the full control effect; nearly all actives have a fitted effect of over 50% in size
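Quantitative HTS: titrated library compounds versus trypanosomal pyruvate kinase in TEA buffer (pH 7.2) containing KCl, MgCl2, BSA and Tween-20. Reactions were initiated with ADP, 130 uM final. Kinase-Glo Plus luminescence was read after 45 min at RT.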
CHX counter: counter-screen hit for Shiga toxin inhibitors, cycloheximide. cell reporter, cycloheximide protein synthesis inhibition counterscreen. max response, %. 300,000 compounds, 12% hits; in the data active = max response mostly above about 13%, no sharp cut-off; inactive = mostly below about 14%; also: read at 38.3 µM for the half of the compounds with a filed dose; 0% is about no effect
Shiga toxin inh: Shiga toxin inhibition; Vero cells, Shiga toxin protein synthesis inhibition reporter; inhibition, % at 38.7 µM; 290,000 compounds, 9.2% hits; AID 2315; in the data active = inhibition mostly above about 28%, no sharp cut-off; inactive = mostly below about 43%; also: 0% is about no effect
Giardia FBPA inh-1: inhibitors of Giardia lamblia fructose-1,6-bisphosphate aldolase; purified Giardia FBPA; 290,000 compounds, 0.71% hits; AID 2451; Potency, µM (series often up to 59.6 µM), without a hit: top-dose activity, negative = inhibition, usual class: inhibitors; also: potency is read from the fitted curve at half-maximal effect; % is scaled to controls: 0 for no effect and ±100 for the full control effect; nearly all actives have a fitted effect of over 55% in size
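Giardia FBPA (40 nM reagent) was preincubated 10 min at RT with compound (up to 57.5 uM final), then substrate plus GAPDH/TPI/NAD/arsenate coupling system with diaphorase/resazurin was added; resorufin fluorescence (525/598 nm) was read after 20 min.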
Sm TGR block: S. mansoni TGR enzyme inhibition | Q962Y6 | purified TGR, DTNB reduction, TNB absorbance 405 nm | Potency, µM (top dose mostly 114 µM), for inactives: at the top dose activity change, negative = inhibition, actives largely listed as inhibitors | 360,000 compounds, 3% hits; also: potency is read from the fitted curve at half-maximal effect; % is scaled to controls: 0 for no effect and ±100 for the full control effect; nearly all actives have a fitted effect of over 60% in size
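Kinetic colorimetric format: TGR-catalysed, NADPH-driven DTNB reduction monitored via TNB absorbance. Enzyme dispensed at 20 nM; compound exposure 15 min at room temperature before reaction start.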
Giardia growth: blocks growth of Giardia lamblia trophozoites. shares compounds with Giardia FBPA inh-1. Giardia lamblia trophozoite growth inhibition. Potency, µM (series often up to 57.5 µM), for inactives: top-dose activity change, negative = inhibition, actives largely listed as inhibitors. 1,500 compounds, 5% hits. AID 2785;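 also: potency is read from the fitted curve at half-maximal effect; trophozoites exposed to compound for 48 h at 37 °C; % is scaled to controls: 0 for no effect and ±100 for the full control effect; nearly all actives have a fitted effect of over 70% in size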
Mammalian tox: mammalian cytotoxicity of Giardia aldolase inhibitor hits; shares compounds with Giardia FBPA inh-1; mammalian cell viability counter-screen, qHTS; Potency, µM (highest dose often 57.5 µM), for inactives: at the highest dose viability change, negative = toxicity, hits mostly inhibitors; 1,500 compounds, 4% hits;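 also: Chinese hamster ovary cells used as mammalian cytotoxicity surrogate; viability measured as cellular ATP by luminescence; potency is read from the fitted curve at half-maximal effect; compound exposure lasted 48 h before reading; % is scaled to controls: 0 for no effect and ±100 for the full control effect; nearly all actives have a fitted effect of over 60% in size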
Giardia FBPA inh-2: confirmation of Giardia fructose-bisphosphate aldolase inhibitors; shares compounds with Giardia FBPA inh-1; 1,500 compounds, 5% hits; Potency, µM (highest dose often 57.5 µM), inactives show at the highest dose activity change, negative = inhibition, actives largely listed as inhibitors; purified Giardia aldolase enzyme activity, qHTS; also: potency is read from the fitted curve at half-maximal effect; % is scaled to controls: 0 for no effect and ±100 for the full control effect; nearly all actives have a fitted effect of over 45% in size
Rabbit aldolase: rabbit FBP aldolase inhibition by Giardia aldolase hits; shares compounds with Giardia FBPA inh-1; Rabbit muscle FBPA enzyme inhibition, selectivity counter-screen; Potency, µM (highest dose often 57.5 µM), for the others: at the top dose activity, negative = inhibition, most hits filed as inhibitors; 1,500 compounds, 4% hits; AID 2794; also: potency is read from the fitted curve at half-maximal effect; % is scaled to controls: 0 for no effect and ±100 for the full control effect; nearly all actives have a fitted effect of over 60% in size
GAPDH counter: counter-screen for Giardia aldolase inhibitors: GAPDH coupling enzyme. GAPDH coupling enzyme counterscreen, biochemical, qHTS. Potency, µM (series often up to 57.5 µM), for the others: at the highest dose activity change, negative = inhibition, usual class: inhibitors. 1,500 compounds, 6% hits. shares compounds with Giardia FBPA inh-1; also: potency is read from the fitted curve at half-maximal effect; % is scaled to controls: 0 for no effect and ±100 for the full control effect; nearly all actives have a fitted effect of over 55% in size
* hit, by the source's call; ? = inconclusive; . = no result shown; [ ] = remark or other dose. This is one part of a sample in which hits are shown more often than they occur. Unless noted, calls follow the shape of the dose curve; as a rule, active = well fitted curve in the direction sought with a large enough effect; inconclusive = small, poorly fitted or top-dose-only effect, or another doubt; inactive = no such curve, though single readings can be large; an effect the other way counts as inactive or inconclusive.

SMILES	LmPK inh	Tb PYK inh	CHX counter	Shiga toxin inh	Giardia FBPA inh-1	Sm TGR block	Giardia growth	Mammalian tox	Giardia FBPA inh-2	Rabbit aldolase	GAPDH counter
CCN1Cc2cc(OC)ccc2-c2ccccc2S1(=O)=O	.	1%	.	.	.	.	.	.	.	.	.
Cn1c(-c2cccc([N+](=O)[O-])c2)cnc1NCc1cccc(F)c1	-11%	20%	-4	-2	28µM*	4%	-9%[10.4 µM]	-21%	-5%	3%	5%
COc1cc(CN2C[C@@H](CO)O[C@@H](n3cnc4c(N5CCN(C)CC5)ncnc43)C2)cc(OC)c1OC	.	5%	.	.	.	.	.	.	.	.	.
CC1CCCCN1S(=O)(=O)c1ccc(C(=O)Nc2nnc(C3=COCCO3)o2)cc1 (stereo not drawn)	1%	-7%	1	-10	.	0%	.	.	.	.	.
O[N+]1=CC=CCC1=S.On1ccccc1=S.[Zn]	.	.	.	.	0.5µM*	.	10µM*	2.8µM*	?	?	?
Cc1cc(Sc2nc(N)ncc2[N+](=O)[O-])ncn1	0%	11%	5	-7	18µM*	2.2µM*	-6%[10.4 µM]	?	1%	15%	0%
Cc1ccc(/C(=N/Nc2ncnc3ccccc23)C(=O)O)cc1	-5%	-2%	80*	93*	14µM*	-20%	16%	-1%	8%	-12%	-4%
CC(=O)c1ccc(N2CCN(c3ccc(S(=O)(=O)NCCCN(C)C)cc3[N+](=O)[O-])CC2)cc1	3%	3%	0	20	4%	-11%	.	.	.	.	.
COC(=O)[C@H](COC(C)(C)C)NC(=O)O[C@@H]1C(=O)c2ccc(OC)cc2O[C@H]1c1ccc2c(c1)OCO2	.	.	.	.	0%	.	.	.	.	.	.
COCCn1c(C)c(C)c2c(NCCc3ccccc3)ncnc21	2%	25%	25*	67*	28µM*	-13%	-28%	?	1%	1%	12%
O=C(Nc1nnc(C2=COCCO2)o1)c1ccc(S(=O)(=O)N2CCOCC2)cc1	6%[11.5 µM]	6%	-2	-4	20µM*	6%	?	-5%	3%	5%	6%
COc1cc(/C=C/C(=O)O)cc(OC)c1O	.	4%	.	.	.	.	.	.	.	.	.
CCC(C)c1ccccc1N1CC(C(=O)N(C)CC(=O)Nc2cccc(F)c2)CC1=O (stereo not drawn)	.	0%	.	.	.	14%	.	.	.	.	.
Cc1ccc(NC(=S)N2CC(C)OC(C)C2)cc1C (stereo not drawn)	-4%	1%	-2	-10	.	-15%	.	.	.	.	.
C=CCOc1ccccc1CN1CCCCCC1	-1%	12%	-2	11	18µM*	11%	-10%	0%	-2%	8%	3%
Cc1noc2ncnc(NCCc3ccccc3)c12	.	0%	.	.	.	3%	.	.	.	.	.
CC1CCCCN1S(=O)(=O)c1ccc(C(=O)Nc2nnc(-c3ccccn3)o2)cc1 (stereo not drawn)	5%[11.5 µM]	-6%	-4	-5	18µM*	8%	24%	10%	23%	22%	0%
CN(C)CCCNS(=O)(=O)c1ccc(N2CCN(Cc3ccc4c(c3)OCO4)CC2)c([N+](=O)[O-])c1	-2%	6%	-5	-6	14µM*	-17%	-17%	0%	-7%	-1%	14%
S=C(Nc1cccc(Cl)c1)Nc1cccc2cnccc12	5%	-24%	47*	56*	0.25µM*	25µM*	12%[38.3 µM]	10%	?	?	25µM*
CC1CCCN(S(=O)(=O)c2ccc(C(=O)Nc3nnc(C4=COCCO4)o3)cc2)C1 (stereo not drawn)	5%	.	1	2	28µM*	5%	-3%	14%	11%	10%	15%
Nc1nc(=S)c2ncn(C3CCCC3)c2[nH]1	-5%	-6%	-2	-6	7.1µM*	-14%	-4%[38.3 µM]	6%	-5%	-5%	-8%
N#Cc1c(NC(=O)CCC(=O)O)sc2c1CCCCC2	11%	35µM*	-1	-25	16µM*	-3%[57.1 µM]	-6%	10%	-18%	-2%	-9%
O=S(=O)(c1ccccc1Br)N(Cc1ccccc1)CC(O)COCc1ccccc1 (stereo not drawn)	.	-4%	.	.	.	.	.	.	.	.	.
CCCCC(Nc1ncnc2ccccc12)C(=O)O (stereo not drawn)	0%	10%	5	-10	0%	6%	.	.	.	.	.
Cc1nnc2n1CCCCC2	2%	4%	0	17	-3%	4%	.	.	.	.	.
CC1(C)CC(=O)C(/C=N/n2cnc3ccccc3c2=O)=C(O)C1	-20%	-7%	14*	5	18µM*	25%	0%	-2%	5%	-1%	3%
Cn1c(-c2ccc(F)cc2)cnc1NCc1cccc([N+](=O)[O-])c1	-7%	15%	-3	-4	?	-1%	.	.	.	.	.
Cc1cc(N)ncc1[N+](=O)[O-]	.	-6%	.	.	.	.	.	.	.	.	.
